Where “and” joins values, the source holds several entries; their conditions need not be identical. Identical values can stand only once. Results filed as inconclusive are left out. The source holds several records for some structures; these can differ, active in one and inactive in another. Calls of active or inactive are those of the source. Calls come from the whole dose curve; as a rule, active = well fitted activation curve with a large enough effect in the repeat runs; inconclusive = weak or mixed curves; inactive = flat fitted curve, though single readings scatter.
Assay: A CellTox Green Cytotoxicity Assay to monitor cytotoxicity in HepG2 cells - 24 hour (AID 1224878); note: nearly all actives have a fitted effect of over 45% in size
Conditions: CellTox Green fluorescence; series mostly up to 76.8 µM; cytotoxicity: at the top concentration
Excerpt: National Center for Advancing Translational Sciences [NCATS]
NIH Chemical Genomics Center [NCGC]
U.S. Environmental Protection Agency [EPA]
National Institutes of Environmental Health Sciences [NIEHS]
National Toxicology Program [NTP]
Cell-based models are critical for drug discovery. Determining the natural cytotoxic effects resulting from test compounds is an essential research activity. A CellTox Green Cytotoxicity Assay to monitor cytotoxicity in real time of continues cell culture during 40 hours of the compound treatment was used to screen Tox21 10K library compounds in HepG2 cells. CellTox Green Cytotoxicity Assay is a nonlytic, homogeneous, biofluorescent method to measure cytotoxicity in cell culture after experimental manipulation. The assay system uses a proprietary asymmetric cyanine dye that is excluded from viable cells but preferentially stains the dead cell's DNA. […] Viable cells produce no appreciable increases in fluorescence. Therefore, the fluorescence signal produced by the binding interaction with dead cell DNA is proportional to cytotoxicity.
The mixture of HepG2 cell suspension and reagents were dispensed at 600cells/6 ul/well in 1536-well tissue culture treated black solid bottom plates using a Multidrop dispenser. After the assay plates were incubated at a 37 C/5% CO2 incubator for 5 hours, 23 nL of compounds dissolved in DMSO, positive and negative controls was transferred to the assay plate by a pintool work station. The plates were incubated at 37 C for 40 hours. The fluorescence intensity were measured at 0h, 8h, 16h, 24h, 32h and 40h time points using ViewLux plate reader during compound treatment.
In the case of `COc1cccc(N)c1`, the “cytotoxicity” value is reported as -1.93% (inactive). In the case of `NNc1nc(-c2ccccc2)cs1`, the “cytotoxicity” value is reported as -4.21% (inactive). In the case of `CCCCCCCCOC(=O)c1ccc(O)cc1`, the Potency is reported as “inactive and 43.6 µM (active)”. With `O=C(O)c1c(Cl)cccc1Cl` the “cytotoxicity” value was -4.33% (inactive). In the case of `Cc1cc(O)c(C(C)(C)C)cc1Sc1cc(C(C)(C)C)c(O)cc1C`, the Potency is reported as 54.8 µM (active). In the case of `CCCCN1C(=O)[C@@H]([C@H](O)C2CCCCC2)NC(=O)C12CCN(Cc1ccc(Oc3ccc(C(=O)O)cc3)cc1)CC2`, the “cytotoxicity” value is reported as 1.17% (inactive). For `Clc1ccc2n[nH]nc2c1`, the “cytotoxicity” value was -0.259% (inactive). With `Cc1cc(O)c(Cl)c(C)c1Cl` the Potency was 54.9 µM (active). With `N#CSc1ccc(N)c([N+](=O)[O-])c1` the “cytotoxicity” value was 24% (inactive). For `COc1cc(-c2ccc(N=C=O)c(OC)c2)ccc1N=C=O`, the “cytotoxicity” value was 2% [at 35.3 µM] (inactive). With `CCC(N)(CO)CO` the “cytotoxicity” value was 4.97% (inactive). In the case of `Oc1ccc(C2(c3ccc(O)cc3)CC3CC2C2CCCC32)cc1` (stereo not given), the “cytotoxicity” value is reported as 11.6% (inactive). In the case of `CCN(C(=O)c1cc(C)cc(OC[C@H](C)Nc2ccncc2)c1)C(C)C`, the “cytotoxicity” value is reported as -0.696% [at 35.3 µM] (inactive). In the case of `C1CCCC1`, the “cytotoxicity” value is reported as 0.905% (inactive). With `Cc1ccc2oc(CN(Cc3ccccc3)C(=O)Nc3c(F)cc(F)cc3F)c(-c3ccc(Cl)cc3)c2c1` the “cytotoxicity” value was 3.34% (inactive). In the case of `CC(C)c1ccc2c(c1)CC[C@H]1[C@](C)(CN)CCC[C@]21C`, the Potency is reported as 13.8 µM (active). With `Cc1cccc(CN2CCN(C(c3ccccc3)c3ccc(Cl)cc3)CC2)c1` (stereo not given) the “cytotoxicity” value was 1.48% [at 35.3 µM] (inactive). For `O=C(N/N=C/c1ccccc1O)c1ccncc1`, the “cytotoxicity” value was 4.45% [at 35.3 µM] (inactive). For `CCCCCCCCS(=O)C(C)Cc1ccc2c(c1)OCO2` (stereo not given), the “cytotoxicity” value was 12.1% (inactive). With `OCc1c[nH]c2ccccc12` the “cytotoxicity” value was -8.19% (inactive). For `CCCCCCCCNC(C)C(O)c1ccc(SC(C)C)cc1` (stereo not given), the Potency was 16.9 µM (active). For `CCc1cc(Cc2cc(CC)c(N)c(CC)c2)cc(CC)c1N`, the “cytotoxicity” value was 19.2% (inactive). In the case of `Cc1cccc(N(C)C(=S)Oc2ccc3c(c2)C2CCC3C2)c1` (stereo not given), the “cytotoxicity” value is reported as 1.5% [at 35.3 µM] (inactive). In the case of `O=C(c1ccc(O)cc1O)c1ccc(O)cc1O`, the Potency is reported as “inactive”. With `COC(=O)C1=C(C)NC(C)=C(C(=O)OCCc2ccc(N3CCN(C(c4ccccc4)c4ccccc4)CC3)cc2)C1c1cccc([N+](=O)[O-])c1` (stereo not given) the “cytotoxicity” value was 0.588% [at 35.3 µM] (inactive). In the case of `NC(=O)N1C(=O)C(C(=O)c2cc(Cl)cs2)c2cc(F)c(Cl)cc21` (stereo not given), the “cytotoxicity” value is reported as 11.1% (inactive). With `C[C@@H](NCCCc1cccc(C(F)(F)F)c1)c1cccc2ccccc12` the Potency was 16.9 µM (active). In the case of `O=C(Nc1cccc(C(F)(F)F)c1)c1cc(Br)cc(Br)c1O`, the Potency is reported as 19.5 µM (active). In the case of `Cc1nc(-c2ccc3c(c2)CCN(CCC2CCC(NC(=O)/C=C/c4ccc(F)cc4)CC2)CC3)no1` (stereo not given), the “cytotoxicity” value is reported as -3.39% [at 35.3 µM] (inactive). For `CCN(C(=O)N(CC)c1ccccc1)c1ccccc1`, the “cytotoxicity” value was 11.7% (inactive). With `CC1=C(/C=C/C(C)=C/C=C/C(C)=C/C=O)C(C)(C)CCC1` the Potency was 54.6 µM (active). With `Nc1c(Cl)cc(Cl)cc1Cl` the “cytotoxicity” value was 21.3% (inactive). In the case of `CCOC(=O)c1nc(C(Cl)(Cl)Cl)n(-c2ccc(Cl)cc2Cl)n1`, the “cytotoxicity” value is reported as -8.94% (inactive). With `CC(C)(C)C(=O)OCOC(=O)[C@@H]1N2C(=O)[C@@H](NC(=O)[C@H](N)c3ccccc3)[C@H]2SC1(C)C` the “cytotoxicity” value was 2.26% [at 35.3 µM] (inactive). With `Cc1[nH]cnc1C[C@H]1CCc2c(C)c3ccccc3n2C1=O` the Potency was 38 µM (active). With `ON=C1CCCC1` the “cytotoxicity” value was 1.26% (inactive). For `CCCCCCCCCCCC(=O)NCCCN(C)C`, the Potency was 34.7 µM (active). In the case of `CCCCCCCCCCCC[N+](C)(C)CCCCCCCCCCCC`, the Potency is reported as 7.76 µM (active). With `CCN(Cc1cccnc1)C(=O)c1cccc(Cl)c1[C@]1(C)C(=O)N(Cc2ccc(OC)cc2OC)c2ccc(Cl)cc21` the “cytotoxicity” value was -0.0925% (inactive). For `N=C1C=CC(=C(c2ccc(N)cc2)c2ccc(N)cc2)C=C1`, the “cytotoxicity” value was -39.4% (inactive).

— PubChem BioAssay (Tox21)
% is set by controls: 0 for no effect and ±100 for the full control effect; potency is the fitted concentration of half-maximal effect.
